LDHA inh: qHTS assay for inhibitors of human lactate dehydrogenase; 480,000 compounds, 0.15% hits; activity change, % (values are at about 110 or 230 µM); purified LDHA, NADH/diaphorase-resazurin fluorescence; hits give low values; L-lactate dehydrogenase A chain (Homo sapiens), P00338; AID 1347041, 2019; in the data active means activity change below about -30%; inconclusive means mostly about -25% to -30%
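LDH5 2 nM; NADH 0.06 mM, pyruvate 0.2 mM; 200 mM Tris pH 7.4, EDTA, Tween-20; 5 min RT. Detection: diaphorase 0.133 mg/mL + resazurin 37 µM, fluorescence ex540/em590 at 0 and 20 min; normalized to enzyme-free and DMSO wells.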
Abeta rescue: qHTS for compounds that reverse cellular toxicity of Amyloid beta (A-beta) peptide in yeast: Primary Screen; yeast expressing A-beta42, growth rescue, OD600, 48 h; response scale: 0% DMSO, 100% iron-clioquinol control; 410,000 compounds, 0.063% hits; AID 1347071, 2019; Potency, µM (top dose mostly 46.1 µM), usual class: activators; further: nearly all actives have a fitted effect of over 55% in size
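Yeast growth medium received pinned compounds, then yeast cells expressing toxic A-beta were added; plates incubated at 30 C for 48 hr. Growth read as absorbance at 600 nm, normalized to DMSO and equimolar FeCl3 plus clioquinol controls.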
mIDH1 inhibitor: qHTS for Inhibitors of mutant isocitrate dehydrogenase 1 (IDH1): qHTS; Isocitrate dehydrogenase [NADP] cytoplasmic (Homo sapiens), O75874; IDH1-R132H enzyme, NADPH consumption, diaphorase/resazurin fluorescence; Potency, µM (top dose mostly 76.6 µM), usual class: inhibitors; 390,000 compounds, 0.093% hits; AID 602179, 2012; further: nearly all actives have a fitted effect of over 65% in size
Target sequence (O75874 whole entry R132H, stated change not applied): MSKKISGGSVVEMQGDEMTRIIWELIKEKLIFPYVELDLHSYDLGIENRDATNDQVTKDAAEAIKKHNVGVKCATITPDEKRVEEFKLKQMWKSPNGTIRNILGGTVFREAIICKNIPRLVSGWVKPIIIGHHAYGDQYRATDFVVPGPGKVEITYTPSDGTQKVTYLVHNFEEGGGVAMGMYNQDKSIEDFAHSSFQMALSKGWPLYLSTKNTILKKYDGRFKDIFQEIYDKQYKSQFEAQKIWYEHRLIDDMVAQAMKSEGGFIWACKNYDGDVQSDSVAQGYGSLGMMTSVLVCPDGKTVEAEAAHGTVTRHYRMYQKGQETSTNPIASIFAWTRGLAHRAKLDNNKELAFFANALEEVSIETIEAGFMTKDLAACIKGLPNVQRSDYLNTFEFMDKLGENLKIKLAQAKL
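IDH1-R132H (0.5 ug/mL) preincubated 30 min with compound, then NADPH (0.016 mM) and alpha-KG (2 mM) added; 80 min at RT, pH 7.5. Remaining NADPH coupled via diaphorase/resazurin to fluorescence (540/590 nm); concentration-response curves normalized to no-enzyme control.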
TDP-43 yeast inh: qHTS of TDP-43 Inhibitors | TDP-43 expressing yeast growth rescue, BacTiter-Glo, 24 h | Potency, µM (highest dose often 46.1 µM), most hits filed as activators | 410,000 compounds, 1.8% hits | AID 652104, 2013; further: nearly all actives have a fitted effect of over 50% in size
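In this qHTS, compounds that restore growth of yeast expressing TDP-43 appear as activators. Cells (OD600=0.02, galactose medium, raffinose-pregrown) are incubated with compound 24 hr at 30 deg C and growth is quantified by BacTiter-Glo.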
FUS yeast rescue: qHTS for Suppressors of FUS Proteinopathy: Primary screen using FUS-linked yeast assay; Potency, µM (highest dose often 76.6 µM), usual class: activators; S. cerevisiae FUS-expressing, growth rescue, OD600, 24 h; 390,000 compounds, 0.24% hits; AID 1347120, 2019; further: nearly all actives have a fitted effect of over 55% in size
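Steps: raffinose overnight preculture; dilution to OD 0.005 in 2% galactose minimal medium; compound addition (concentration series); 24hr at 30C, 99% humidity; absorbance read at 600 nm.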
aSyn rescue: qHTS of alpha-syn Inhibitors; Yeast expressing alpha-synuclein, growth rescue, BacTiter-Glo, 24 h; Potency, µM (titrated, usually from 46.1 µM), most hits filed as activators; 370,000 compounds, 0.14% hits; AID 652106, 2013; further: nearly all actives have a fitted effect of over 65% in size
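Galactose-induced alpha-syn yeast (OD600=0.02, raffinose-pregrown) + pinned cpd, 24 hr, 30 deg C; growth by BacTiter-Glo luminescence. Growth restoration scores as activation.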
Numbers stand for hits. Rows were chosen to be rich in hits. Some 2% of all compounds tested hit in one or more screens of this group. Unless noted, the call rests on the fitted dose curve; in most records, active means well fitted curve in the direction sought with a large enough effect; inconclusive means small, poorly fitted or top-dose-only effect, or another doubt; inactive means no such curve, though single readings can be large; an effect the other way counts as inactive or inconclusive.

Screening O=C(COCc1cc(-c2cccs2)on1)N1CCN(c2ccc(F)cc2)CC1 returned LDHA inh inactive, Abeta rescue inactive, mIDH1 inhibitor inactive, TDP-43 yeast inh 16µM and FUS yeast rescue inactive.
For FC(F)Oc1cccc(-c2ccnc(=S)[nH]2)c1 the results were LDHA inh inactive.
O=C(Cc1ccc(F)cc1)Nc1nc(-c2ccc(F)cc2)cs1 was read as LDHA inh inactive, Abeta rescue inactive, mIDH1 inhibitor inactive, TDP-43 yeast inh inactive, FUS yeast rescue inactive and aSyn rescue inconclusive.
Screening COc1ccc(OC)c(NC(=O)CSc2c3c(nc4cc(Cl)ccc24)CCCC3)c1 returned LDHA inh inactive, Abeta rescue inactive, mIDH1 inhibitor inactive, TDP-43 yeast inh 20µM and FUS yeast rescue inactive.
For CCOc1ccc(S(=O)(=O)Nc2nc3ccccc3nc2Cl)cc1 the results were LDHA inh inactive, Abeta rescue inactive, mIDH1 inhibitor inactive, TDP-43 yeast inh 22µM, FUS yeast rescue inactive and aSyn rescue inactive.
For N#Cc1cccnc1N1CCN(C(C(=O)O)c2c[nH]c3cc(Cl)ccc23)CC1 (configuration not stated) the results were LDHA inh inactive.
For Cc1cccc(N2CCN(C(=O)CCCn3ncn4c(cc5occc54)c3=O)CC2)c1C the results were LDHA inh inactive, Abeta rescue inactive, mIDH1 inhibitor inactive, TDP-43 yeast inh 15.8µM and FUS yeast rescue inactive.
`COc1ccc(OC)c(-n2cnc3cc(C(=O)NC4CCCCCC4)ccc32)c1` gave LDHA inh inactive, Abeta rescue inactive, mIDH1 inhibitor inactive, TDP-43 yeast inh inactive and FUS yeast rescue inconclusive.
For CC(C)(C)c1cc(CCC(N)=O)cc(C(C)(C)C)c1O the results were LDHA inh inactive.
Screening CCN(Cc1ccco1)C(=O)c1cc2cc(C)ccc2[nH]1 returned LDHA inh inactive.
Screening COCCNC(=O)/C(C#N)=C\c1ccc(C(F)(F)F)cc1 returned LDHA inh inactive.
Cc1ccc2c(c1)-c1ccccc1S(=O)(=O)N2 was read as LDHA inh inactive, Abeta rescue inactive, mIDH1 inhibitor inactive, TDP-43 yeast inh inconclusive and aSyn rescue 13µM.
Cc1ccccc1Nc1nc(N)nc(CSc2nc3ccccc3s2)n1 was read as LDHA inh inactive, Abeta rescue inactive, mIDH1 inhibitor inactive, TDP-43 yeast inh 20µM and aSyn rescue inactive.
For CCn1c2ccccc2c2cc(/C(C)=N/O)ccc21 the results were LDHA inh inactive, Abeta rescue inactive, mIDH1 inhibitor inactive, TDP-43 yeast inh 35µM and aSyn rescue inconclusive.
For CCCCCCSc1ccc([C@H]2N[C@@](C)(C(=O)OC)[C@H]3C(=O)N(C)C(=O)[C@@H]23)cc1 the results were LDHA inh inactive, Abeta rescue inactive, mIDH1 inhibitor inactive, TDP-43 yeast inh inconclusive, FUS yeast rescue 13µM and aSyn rescue inconclusive.
